According to PubChem BioAssay (EPA / NIEHS):
Calls of active or inactive are those of the source. How the source made its calls: active means hit-call score of the fitted dose curve at least 0.9, where 1 is the maximum; inactive means score below 0.9.

Key:
[1] = target: Nuclear respiratory factor 1 (Homo sapiens) (UniProt Q16656); assay: ATG_NRF1_CIS: Attagene CIS-FACTORIAL HepG2 Assay for human Nuclear Respiratory Factor 1 (NRF1) Orphan Gene (AID 2282987); conditions: HepG2 NRF1 cis-element reporter, Attagene multiplex; actives raise or lower the signal
Procedure, shortened: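 Endogenous NRF1-driven reporter transcription measured in transiently transfected human HepG2 liver cells. Readout: reporter mRNA by RT-PCR and capillary electrophoresis with fluorescence detection, 24 h post-dosing. Gain or loss of signal fitted relative to DMSO baseline.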

[2] = ATG_NFI_CIS: Attagene CIS-FACTORIAL HepG2 Assay for human Nuclear Factor I (NFI) (AID 2282989); conditions: HepG2 cis-regulatory reporter, NFI response element transcription; actives raise or lower the signal
Procedure, shortened: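 Transient MRTU transfection of HepG2 → 24 h chemical dosing → total RNA, oligo(dT) RT → PCR, 6-FAM primer extension, HpaI cut → capillary electrophoresis. Endpoint fitted bidirectionally relative to DMSO.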

[3] = target: Myc proto-oncogene protein (Homo sapiens) (UniProt P01106); assay: ATG_Myc_CIS: Attagene CIS-FACTORIAL HepG2 Assay for human Myelocytomatosis (Myc) Proto-Oncogene Transcription Factor (AID 2282990); conditions: HepG2, Attagene cis-reporter transcription factor activity; actives raise or lower the signal
Procedure, shortened: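 HepG2 cells transiently transfected with multiple cis-promoter-driven reporter transcription units, so endogenous TF activity is read. After 24 h compound exposure, reporter mRNA was quantified by RT-PCR, 6-FAM labelling, HpaI digestion and capillary electrophoresis; bidirectional fit versus DMSO.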

[4] = ATG_NF_kB_CIS: Attagene CIS-FACTORIAL HepG2 Assay for human Nuclear Factor Kappa B (NF-kB) (AID 2282991); conditions: HepG2 Attagene cis-factorial NF-kB reporter mRNA; actives raise or lower the signal
Procedure, shortened: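 Read-out: reporter transcript levels quantified by RT-PCR plus capillary electrophoresis of 6-FAM-labelled, HpaI-cut fragments. Transfected HepG2 cells, 24 h compound exposure, endogenous NF-kB-driven cis element; gain or loss scored versus DMSO.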

[5] = ATG_NRF2_ARE_CIS: Attagene CIS-FACTORIAL HepG2 Assay for human Nuclear Factor Erythroid 2 Related Factor 2 (NFR2) response to Antioxidant Response Elements (ARE) (AID 2282992); conditions: HepG2 Attagene ARE/NRF2 reporter, transcription factor activity; actives raise or lower the signal
Procedure, shortened: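 Using transiently transfected HepG2 cells exposed for 24 h, reporter mRNA levels were determined by RT-PCR with fluorescent primer extension and capillary electrophoresis, analysed for gain or loss of signal against DMSO.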

[6] = ATG_Oct_MLP_CIS: Attagene CIS-FACTORIAL HepG2 Assay for human Octamer-Binding Transcription Factor (Oct) (AID 2282993); conditions: HepG2 Attagene cis-factorial Oct reporter, mRNA; actives raise or lower the signal
Procedure, shortened: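 Transient MRTU transfection of HepG2 → 24 h compound treatment → RNA isolation, reverse transcription, PCR → 6-FAM primer extension, HpaI digest → capillary electrophoresis. Activity fitted both directions against DMSO.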

[7] = target: Cellular tumor antigen p53 (Homo sapiens) (UniProt P04637); assay: ATG_p53_CIS: Attagene CIS-FACTORIAL HepG2 Assay for human p53 Transcription Factor (AID 2282994); conditions: HepG2 p53 cis-element reporter, Attagene mRNA; actives raise or lower the signal
Procedure, shortened: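 In HepG2 cells, reporter transcription units under cis-regulatory promoters were transiently introduced. Following 24 h treatment, RNA was processed to labelled, digested cDNA fragments read by capillary electrophoresis; fitting was bidirectional versus DMSO.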

[8] = BSK_3C_TissueFactor: BioMAP Diversity Plus: 3C Assay for Tissue Factor Biomarker Activity (AID 2282997); conditions: BioMAP 3C HUVEC, tissue factor biomarker readout; actives raise or lower the signal
Procedure, shortened: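 Tissue factor on primary human umbilical vein endothelium was read by ELISA 24 h after dosing, gain or loss relative to DMSO. Cytotoxicity ran alongside via SRB (0.1%, TCA-fixed, 560 nm).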

[9] = BSK_3C_uPAR: BioMAP Diversity Plus: 3C Assay for Urokinase-type plasminogen activator receptor (uPAR) Biomarker Activity (AID 2282998); conditions: BioMAP 3C HUVEC, uPAR biomarker ELISA; actives raise or lower the signal
Procedure, shortened: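 ELISA readout of uPAR on human vascular endothelium (umbilical vein primary cells), taken 24 h after chemical dosing. Increases and decreases are both fitted relative to DMSO vehicle.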

[10] = BSK_3C_VCAM1: BioMAP Diversity Plus: 3C Assay for Vascular cell adhesion molecule 1 (VCAM1) Biomarker Activity (AID 2282999); conditions: BioMAP 3C HUVEC, VCAM1 ELISA, cytokine-stimulated; actives raise or lower the signal
Procedure, shortened: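 Vascular primary endothelium (human umbilical vein) was exposed to chemicals and assayed 24 h later. VCAM-1 levels came from ELISA, with DMSO serving as baseline for bidirectional fitting.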

Chain of Cellular tumor antigen p53 (Homo sapiens) (P04637 whole entry, looked up, the tested form may be a part): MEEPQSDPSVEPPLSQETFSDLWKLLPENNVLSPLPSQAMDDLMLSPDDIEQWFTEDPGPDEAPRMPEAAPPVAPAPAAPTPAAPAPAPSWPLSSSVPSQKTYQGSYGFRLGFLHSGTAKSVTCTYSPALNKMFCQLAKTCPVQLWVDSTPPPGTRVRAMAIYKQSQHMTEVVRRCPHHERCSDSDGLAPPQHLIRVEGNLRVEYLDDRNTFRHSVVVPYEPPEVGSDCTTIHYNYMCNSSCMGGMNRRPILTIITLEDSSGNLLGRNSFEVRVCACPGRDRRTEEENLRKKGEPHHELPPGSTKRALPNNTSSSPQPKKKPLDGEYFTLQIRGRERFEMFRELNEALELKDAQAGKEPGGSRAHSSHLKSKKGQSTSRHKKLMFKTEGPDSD
Chain of Myc proto-oncogene protein (Homo sapiens) (P01106 whole entry, looked up): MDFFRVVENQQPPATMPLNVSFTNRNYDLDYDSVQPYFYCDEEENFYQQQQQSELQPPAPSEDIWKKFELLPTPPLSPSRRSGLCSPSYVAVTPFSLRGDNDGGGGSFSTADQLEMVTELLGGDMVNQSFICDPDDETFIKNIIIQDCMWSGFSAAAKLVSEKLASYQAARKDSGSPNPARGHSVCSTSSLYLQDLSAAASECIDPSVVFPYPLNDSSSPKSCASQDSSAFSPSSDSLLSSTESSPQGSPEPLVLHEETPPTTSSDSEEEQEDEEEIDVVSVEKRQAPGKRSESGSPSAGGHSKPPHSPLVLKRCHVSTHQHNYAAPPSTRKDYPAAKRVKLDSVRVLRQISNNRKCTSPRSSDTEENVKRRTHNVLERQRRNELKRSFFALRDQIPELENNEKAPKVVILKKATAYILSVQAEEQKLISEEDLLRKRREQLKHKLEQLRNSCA
Chain of Nuclear respiratory factor 1 (Homo sapiens) (Q16656 whole entry, looked up): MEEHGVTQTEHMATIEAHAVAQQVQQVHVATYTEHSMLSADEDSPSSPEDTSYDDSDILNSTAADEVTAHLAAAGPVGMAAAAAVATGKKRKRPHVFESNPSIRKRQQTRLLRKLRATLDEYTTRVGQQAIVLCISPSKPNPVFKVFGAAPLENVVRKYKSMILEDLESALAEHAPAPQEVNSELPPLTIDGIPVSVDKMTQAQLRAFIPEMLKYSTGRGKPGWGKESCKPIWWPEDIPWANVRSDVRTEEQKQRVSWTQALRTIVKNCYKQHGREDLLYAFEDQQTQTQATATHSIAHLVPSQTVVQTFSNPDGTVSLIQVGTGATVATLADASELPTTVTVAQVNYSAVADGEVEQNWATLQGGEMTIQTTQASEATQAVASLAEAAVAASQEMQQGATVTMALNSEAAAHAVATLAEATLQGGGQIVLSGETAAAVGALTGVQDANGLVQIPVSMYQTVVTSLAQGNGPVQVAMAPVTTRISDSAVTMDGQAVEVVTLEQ

| SMILES | outcome [1] | outcome [2] | outcome [3] | outcome [4] | outcome [5] | outcome [6] | outcome [7] | outcome [8] | outcome [9] | outcome [10] | AC50 [5] | AC50 [1] | AC50 [4] | AC50 [8] | AC50 [9] | AC50 [10] |
| --- | --- | --- | --- | --- | --- | --- | --- | --- | --- | --- | --- | --- | --- | --- | --- | --- |
| Nc1cc([N+](=O)[O-])cc(Cl)c1O | inactive | inactive | inactive | inactive | inactive | inactive | inactive | inactive | inactive | inactive |  |  |  |  |  |  |
| FC(F)(F)C(F)(F)C(F)(F)C(F)(F)C(F)(F)C(F)(F)C(F)(F)CCI | inactive | inactive | inactive | inactive |  | inactive | inactive | inactive | inactive | inactive | 30.6 µM (active) |  |  |  |  |  |
| NC(=O)C(F)(F)C(F)(F)C(F)(F)C(F)F | inactive | inactive | inactive | inactive | inactive | inactive | inactive | inactive | inactive | inactive |  |  |  |  |  |  |
| CCC/C=C/CO | inactive | inactive | inactive |  | inactive | inactive | inactive |  |  |  |  |  |  |  |  |  |
| O=C1C=CC(=O)N1c1ccc(Cc2ccc(N3C(=O)C=CC3=O)cc2)cc1 |  | inactive | inactive |  |  | inactive | inactive |  |  |  | 33.4 µM (active) | 60.1 µM (active) | 11.2 µM (active) | 5.47 µM (active) | 5.81 µM (active) | 7.45 µM (active) |
| OCC(F)(F)C(F)(F)C(F)(F)C(F)(F)C(F)(F)C(F)(F)CO | inactive | inactive | inactive | inactive | inactive | inactive | inactive | inactive | inactive | inactive |  |  |  |  |  |  |
| CCN(CC)c1ccc2c(c1)Oc1cc(N(CC)CC)ccc1C21OC(=O)c2ccccc21 | inactive | inactive | inactive | inactive |  | inactive | inactive |  |  | inactive | 34.8 µM (active) |  |  | 2.97 µM (active) | 11.2 µM (active) |  |
